Assay outcomes deposited in PubChem by National Center for Advancing Translational Sciences (NCATS).
DT40 TDP1 no CPT: qHTS for Inhibitors of human tyrosyl-DNA phosphodiesterase 1 (TDP1): qHTS in cells in absence of CPT; Potency, µM (highest dose often 46.2 µM), actives largely listed as inhibitors; 420,000 tested, 15% active; DT40 Tdp1-/- hTDP1 cells, no CPT, ATP luminescence, 48 h; also: nearly all actives have a fitted effect of over 55% in size
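No-CPT arm: Tdp1-/-;hTDP1 DT40 cells (400/well) plus compounds, incubated ≥48 hr at 37 °C. Readout CellTiter-Glo luminescence.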
DT40 TDP1 CPT: qHTS for Inhibitors of human tyrosyl-DNA phosphodiesterase 1 (TDP1): qHTS in cells in presence of CPT. chicken DT40 Tdp1-/-;hTDP1 cells + 20 nM CPT, ATP luminescence, 48 h. Potency, µM (highest dose often 46.2 µM), most hits filed as inhibitors. 420,000 tested, 12% active; also: nearly all actives have a fitted effect of over 55% in size
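Chicken DT40 Tdp1-/- cells stably complemented with human TDP1 were seeded at 400 cells/well in medium containing 20 nM camptothecin, exposed to pin-transferred compounds, and grown at 37 °C for at least 48 hr. Viability was read as ATP luminescence.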
IL1B secr inh: qHTS for Inhibitors of Inflammasome Signaling: IL-1-beta AlphaLISA Primary Screen; 360,000 tested, 4.7% active; THP-1 LPS/ATP IL-1B secretion, AlphaLISA, 16 h; active compounds read low; activity change, % at 57.5 µM; in the data active = activity change below about -50%; inconclusive = mostly about -30% to -49%
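THP-1 cells pretreated 1 hr with compounds (up to 57.5 uM final), then stimulated with LPS (250 ng/mL final) plus ATP (1.25 mM final); secreted IL-1B measured by AlphaLISA after 16 hr, decreased signal indicating inhibition.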
HT1080-NT tox: qHTS for induction of synthetic lethality in tumor cells producing 2HG: qHTS for the HT-1080-NT fibrosarcoma cell line; Potency, µM (top dose mostly 46.1 µM), actives largely listed as cytotoxic; HT-1080-NT fibrosarcoma viability, CellTiter-Glo ATP luminescence, 48 h; 360,000 tested, 1.6% active;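 also: NT is the 2HG producing partner of a matched IDH1 knockdown line; nearly all actives have a fitted effect of over 55% in size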
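Luminescent CellTiter-Glo readout after 48 hours of compound exposure at 37 degrees C defined viability of HT-1080-NT cells. Activity was normalized to DMSO wells and cell-free media wells; concentration-response curves were fitted and assigned curve classes.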
ELG1 repair inh: qHTS screen for small molecules that inhibit ELG1-dependent DNA repair in human embryonic kidney (HEK293T) cells expressing luciferase-tagged ELG1. HEK293T ELG1-luciferase reporter, luminescence, 16 h; DNA damage induced by 5-fluorouridine. Potency, µM (series often up to 46.1 µM), usual class: inhibitors. 330,000 tested, 2.3% active; also: nearly all actives have a fitted effect of over 55% in size
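Reporter activity after DNA damage by 5-fluorouridine is monitored. Compound-treated cells incubate 16 hr at 37 °C, then ONE-Glo is added for 30 min before luminescence reading.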
HT1080 IDH1KD tx: qHTS for induction of synthetic lethality in tumor cells producing 2HG: qHTS for the HT-1080-IDH1KD cell line; HT-1080 IDH1 knockdown viability, ATP luminescence, 48 h; Potency, µM (highest dose often 46.1 µM), actives largely listed as cytotoxic; 360,000 tested, 2% active
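After a 2 h attachment period, IDH1KD HT-1080 cells took pin-transferred compound for 48 h at 37 °C; ATP-based luminescence after 10 min room-temperature reagent incubation reported viability.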
A number is an active result; . = inactive; ? = inconclusive; / = no result shown. The list is not random: actives were taken first. Their share in the collection is about 19%. Unless noted, calls follow the shape of the dose curve; as a rule, active = well fitted curve in the direction sought with a large enough effect; inconclusive = small, poorly fitted or top-dose-only effect, or another doubt; inactive = no such curve, though single readings can be large; an effect the other way counts as inactive or inconclusive.

SMILES | DT40 TDP1 no CPT | DT40 TDP1 CPT | IL1B secr inh | HT1080-NT tox | ELG1 repair inh | HT1080 IDH1KD tx
COc1ccc(-c2cc(C(F)F)n3ncc(C(=O)Nc4cc(OC)ccc4OC)c3n2)cc1 | ? | . | / | / | / | /
COc1oc(C(=O)NC2CCCCC2)c(-c2ccc(Cl)cc2)c1S(=O)(=O)c1ccccc1 | 20.6µM | ? | -57.7 | ? | / | ?
CCOC(=O)Cn1nc(NC(=O)c2ccc(C(=O)OC)cc2)cc1C | ? | ? | -96 | . | . | .
CC1(C)Cc2c(C#N)c(SCC(=O)c3ccccc3)nc(N3CCOCC3)c2CS1 | 16µM | ? | . | . | ? | .
CCCCC(CCc1ccccn1)C(=O)c1ccccc1 (stereo unspecified) | ? | 23.1µM | . | . | / | .
CCOC(=O)c1c(NC(=O)COc2cccc(C(F)(F)F)c2)sc2c1CCC(C)C2 (stereo unspecified) | . | . | / | / | / | /
O=C(NCc1ccccc1)C1=C[C@H](c2csc3ccccc23)C[C@H](OCc2ccc(CO)cc2)O1 | ? | ? | -52.2 | ? | ? | .
Cc1ccc2cc(CCNC(=O)c3ccc(S(=O)(=O)N4CCOCC4)cc3)c(=O)[nH]c2c1 | . | ? | ? | . | . | .
CC1=NN(C(=O)c2ccc(Cn3cc([N+](=O)[O-])cn3)cc2)C(O)(C(F)(F)F)C1 (stereo unspecified) | 3.7µM | 1.8µM | . | . | . | .
NS(=O)(=O)c1ccc(NC(=S)NNC(=O)c2ccc(Br)o2)cc1 | . | . | . | . | . | .
N#Cc1cccc(NC(=O)C2CCN(c3cnccn3)CC2)c1 | . | . | / | / | / | /
COc1ccc(-n2c(SCc3ccccn3)nc3c(c2=O)SCC3)cc1OC | . | . | . | . | . | .
Cn1c(C(=O)Nc2cccc(Cl)c2)cc2c(=O)n(C)c3ccccc3c21 | 15µM | . | / | / | / | /
COc1ncnc2c1oc1ccccc12 | . | . | . | . | ? | .
COc1cccc(/C=N/NC(=O)c2ccc(CN3c4cccc5cccc(c45)S3(=O)=O)cc2)c1 | . | . | . | . | ? | .
COc1ccccc1OCCNC(=O)C1CC(=O)N(c2ccc3c(c2)OCCO3)C1 (stereo unspecified) | . | . | . | . | . | .
CC(C)(C)c1ccc(-n2nc(C#N)c(Cl)cc2=O)cc1 | 2.9µM | 3.7µM | -97 | 7.3µM | . | 3.3µM
COc1ccc(/C=C2\Sc3ccc(C(=O)NCCN4CCCCCC4)cc3N(C)C2=O)cc1 | 23µM | ? | . | . | ? | .
CCN(CC)S(=O)(=O)c1ccc(NC(=O)c2cc(=O)[nH]c3ccccc23)cc1 | . | ? | . | . | ? | .
CN(CC(=O)Nc1ccccc1Br)C(=O)c1ccccc1-c1nc2ccccc2s1 | . | . | ? | . | 21µM | .
Cc1cccc(N2CCN(C(=O)C3CCCN(S(=O)(=O)c4cnc[nH]4)C3)CC2C)c1 (stereo unspecified) | ? | ? | . | . | 23µM | .
Cc1ccc(OCC(=O)c2c(O)c3ccccc3oc2=O)cc1C | 15µM | ? | . | . | ? | .
COc1ccc(CNC(=O)c2ccc(-c3nc(CSc4ccccc4)c(C)o3)cc2)c(OC)c1 | . | . | / | / | / | /
COc1ccccc1CCNC(=O)CNC(=O)c1ccc2ccccc2c1 | ? | ? | . | . | . | .
COC(=O)c1ccc(OCCOCCOc2cccc3ccc(C)nc23)cc1 | 23µM | ? | . | . | ? | .
O=C(CC1N=C2c3ccccc3N=C(SCc3cccc(Cl)c3)N2C1=O)NC1CCCCC1 (stereo unspecified) | 18.4µM | 16.4µM | / | / | / | /
